For 40 compounds, outcome results are on record in PubChem BioAssay (Tox21).

Results filed as inconclusive are left out. Calls of active or inactive are those of the source. Calls follow the shape of the dose curve; as a rule, active = well fitted inhibition curve with a large enough effect in the signal ratio in the repeat runs (not every such curve was filed as active); inconclusive = weak or mixed curves, or effect the other way; inactive = no such curve, though single readings can be large or run the other way; the % refers to the signal ratio.

Sequence of Estrogen receptor beta (Homo sapiens) (Q92731 whole entry, looked up): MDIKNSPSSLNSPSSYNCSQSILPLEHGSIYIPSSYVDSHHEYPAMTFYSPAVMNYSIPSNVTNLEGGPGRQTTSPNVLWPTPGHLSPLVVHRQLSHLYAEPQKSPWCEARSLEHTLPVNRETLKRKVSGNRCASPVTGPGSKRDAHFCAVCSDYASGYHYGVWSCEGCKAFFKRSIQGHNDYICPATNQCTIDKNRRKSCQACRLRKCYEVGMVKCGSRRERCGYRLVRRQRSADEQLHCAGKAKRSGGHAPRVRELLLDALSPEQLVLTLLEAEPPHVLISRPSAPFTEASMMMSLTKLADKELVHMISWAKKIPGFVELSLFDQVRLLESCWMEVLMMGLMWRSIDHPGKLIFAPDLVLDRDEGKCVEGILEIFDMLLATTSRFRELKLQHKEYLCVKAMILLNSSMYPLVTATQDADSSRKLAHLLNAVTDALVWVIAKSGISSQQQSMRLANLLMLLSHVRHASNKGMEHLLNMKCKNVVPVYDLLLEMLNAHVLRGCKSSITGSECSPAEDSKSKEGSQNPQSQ

The target of this test is Estrogen receptor beta (Homo sapiens) (UniProt Q92731). The test is described as follows: qHTS assay to identify small molecule antagonists of the estrogen receptor beta (ER-beta) signaling pathway (AID 1259378). To be noted: ER-beta-UAS-bla HEK293T, beta-lactamase FRET ratio, 16 h; series mostly up to 92.4 µM. An excerpt:
National Center for Advancing Translational Sciences [NCATS]
NIH Chemical Genomics Center [NCGC]
U.S. Environmental Protection Agency [EPA]
National Institutes of Environmental Health Sciences [NIEHS]
National Toxicology Program [NTP]
U.S. Food and Drug Administration [FDA]
Estrogen receptor (ER), a nuclear hormone receptor, plays an important role in development, metabolic homeostasis and reproduction. Two subtypes of ER, ER-alpha and ER-beta, have similar expression patterns with some uniqueness in both types. Endocrine disrupting chemicals (EDCs) and their interactions with steroid hormone receptors like ER causes disruption of normal endocrine function. To identify the compounds that inhibit ER signaling, an ER-beta-UAS-bla GripTite cell line (Life Technologies, Madison, WI, USA) containing a beta-lactamase reporter gene under the control of an UAS response element was used to screen Tox21 10K compound library.
Tox21 Assay Protocol Summary:
ER-beta-UAS-bla HEK293T cells were dispensed at 2,000 cells/4 uL of assay medium containing 2% charcoal stripped FBS per well into black wall/clear-bottom 1536-well plates using a Multidrop Combi (ThermoFisher Scientific, Waltham, MA) dispenser. After the assay plates were incubated at a 37C and 5% CO2 for 6 hr, 23 nL of compounds dissolved in DMSO, positive controls or DMSO only was transferred to the assay plate by a Pintool station (Kalypsys, San Diego, CA), followed by addition of 1 uL (1nM as final concentration) of 17-beta-estradiol (E2) in assay medium using a BioRAPTR FRD (Flying Reagent Dispenser, Aurora Discovery, San Diego, CA). The plates were incubated at 37C and 5% CO2 for 16 hr. Then 1 uL of LiveBLAzerTM B/G FRET substrate was added using a Flying Reagent Dispenser, the plates were incubated at room temperature for 2 hours, and fluorescence intensity was measured by an Envision plate reader (PerkinElmer, Shelton, CT).
On the technique in general: In qHTS, concentration-response curves come from the screen itself.
Turning to `C1CCN2C[C@@H]3C[C@@H](CN4CCCC[C@@H]34)[C@H]2C1`, the outcome was inactive.
Next, `Cc1cc(O)c2c(c1)C(=O)c1cccc(O)c1C2=O`: “inactive”; `CCCCC(C)C(=O)O` (stereo not given): “inactive”.
Next, `CCCCCCCCCCC`: “inactive”.
Next, `CC(C)C(=O)c1ccccc1`: “inactive”.
On to `O=S1(=O)CCCC1`, for which the result was inactive.
In the case of `O=CN1CCOCC1`, the outcome was inactive.
With `O=S(=O)(O)SSS(=O)(=O)O`, the result was inactive.
Next, `NS(=O)(=O)c1ccc(Cl)c(S(N)(=O)=O)c1`: “inactive”; `CCOC(=O)C(=O)c1csc(NC=O)n1`: “inactive”.
Next, `CC(=O)OCCCc1ccccc1`: “inactive”; `CCCCCC1CCCC(=O)O1` (stereo not given): “inactive”; `NC(=O)NNC(N)=O`: “inactive”.
Next, `CO[Si](CCCCl)(OC)OC`: “inactive”.
For `CCOC(=O)CC#N`, the result was inactive.
Next, `Nc1ccnc(=O)[nH]1`: “inactive”.
With `Nc1ccc(C(=O)OCC(O)CO)cc1` (stereo not given), the outcome was inactive.
On to `Nc1ccc(S(=O)(=O)NC(=O)c2ccccc2)cc1`, for which the result was inactive.
Next, `c1ccc(CNc2ncnc3nc[nH]c23)cc1`: “inactive”; `CCCCCCCCCOCC1CO1` (stereo not given): “inactive”.
`CCCCOC(=O)C(C)OC(=O)CCC` (stereo not given): the result was inactive.
Next, `CCOC(=O)OCC/C(SC(=O)OCC)=C(\C)N(C=O)Cc1cnc(C)nc1N`: “inactive”.
Next, `CN=C(NC#N)NCCSCc1csc(N=C(N)N)n1`: “inactive”.
Next, `FC(F)(F)/C(=N\OCC1OCCO1)c1ccc(Cl)cc1`: “inactive”; `CC(C)CCCC(C)CC=O` (stereo not given): “inactive”; `COC(OC)C(C)c1ccccc1` (stereo not given): “inactive”.
Turning to `CCCCCCCCCCCCC1CO1` (stereo not given), the result was inactive.
Next, `C=CCOC(=O)c1ccc(C(=O)OCC=C)c(C(=O)OCC=C)c1`: “inactive”; `C=CCOCC(CO)(COCC=C)COCC=C`: “inactive”.
Next, `CO[Si](CCCS)(OC)OC`: “inactive”.
With `CC(C)COC(=O)COc1ccc(Cl)cc1Cl`, the result was inactive.
Next, `C=CCOc1c(Br)cc(Br)cc1Br`: “inactive”.
As to `CO/N=C(/C(=O)N[C@@H]1C(=O)N2C(C(=O)O)=C(Cn3nnc(C)n3)CS[C@H]12)c1csc(N)n1`, the result was inactive.
Next, `OCCCCCCCl`: “inactive”.
Next, `O=c1cc(O)c(Cl)c[nH]1`: “inactive”; `CCCCC(CC)COC(=O)c1ccccc1` (stereo not given): “inactive”; `C1=CCC(c2ccccc2)CC1` (stereo not given): “inactive”.
Take `Cn1c(=O)c2c(ncn2CC2OCCO2)n(C)c1=O`: the outcome was inactive.
For the compound `CC(C)CCC(=O)CCC(C)C`, the result was inactive.
Next, `CCC(=O)OCCC(C)CCC=C(C)C` (stereo not given): “inactive”.
